According to PubChem BioAssay (EPA / NIEHS):
Active and inactive are the calls of the source. How the source made its calls: active means hit-call score of the fitted dose curve at least 0.9, where 1 is the maximum; inactive means score below 0.9.

What was measured:
[1] = ATG_EGR_CIS: Attagene CIS-FACTORIAL HepG2 Assay for human Early Growth Response 1 (EGR1) (AID 2282938); details: HepG2 Attagene CIS-FACTORIAL EGR reporter mRNA; actives raise or lower the signal
Summary of the method: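 Endogenous TF activity in HepG2 liver cells was gauged through cis-promoter reporter constructs transiently transfected. After 24 h dosing, reporter mRNA was quantified by RT-PCR and capillary electrophoresis, and curves fitted in both directions versus DMSO.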

[2] = ATG_M_19_CIS: Attagene CIS-FACTORIAL HepG2 Assay for M19 Transcription Factor (Internal Marker) (AID 2282939); details: HepG2 Attagene CIS-FACTORIAL M19 internal marker reporter; actives raise or lower the signal
Summary of the method: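 Internal marker readout, fitted in both directions against DMSO, from HepG2 cells carrying transfected cis-element reporter constructs; RT-PCR and capillary electrophoresis of reporter mRNA after 24 h exposure.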

[3] = ATG_Ets_CIS: Attagene CIS-FACTORIAL HepG2 Assay for human Erythroblast Transformation Specific (ETS) (AID 2282941); details: HepG2 ETS cis-reporter transcription, actives raise or lower the signal
Summary of the method: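 After transient cis-reporter transfection, HepG2 cells receive test chemical for 24 h. Reporter mRNA levels, measured by RT-PCR and capillary electrophoresis fluorescence, are analysed bidirectionally relative to the DMSO baseline.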

[4] = target: Hepatocyte nuclear factor 3-beta (Homo sapiens) (UniProt Q9Y261); assay: ATG_FoxA2_CIS: Attagene CIS-FACTORIAL HepG2 Assay for human Forkhead box A2 (FOXA2) (AID 2282942); details: HepG2 cis-reporter transcription factor activity, 24 h; actives raise or lower the signal
Summary of the method: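 Endogenous transcription factor activity was read in HepG2 cells carrying transiently transfected cis-promoter reporter units. After 24 h dosing, reporter mRNA was quantified by RT-PCR and capillary electrophoresis, and values fitted bidirectionally versus DMSO.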

[5] = ATG_FoxO_CIS: Attagene CIS-FACTORIAL HepG2 Assay for human Forkhead box O (FoxO) (AID 2282943); details: HepG2 Attagene cis-reporter, FoxO element, mRNA; actives raise or lower the signal
Summary of the method: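 HepG2, transient MRTU transfection (cis element, endogenous TFs). Dose 24 h. TriZol RNA → oligo(dT) RT → PCR → 6-FAM primer extension → HpaI cut → CE. Gain/loss vs DMSO.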

[6] = ATG_GATA_CIS: Attagene CIS-FACTORIAL HepG2 Assay for human GATA Binding Protein (AID 2282944); details: HepG2 GATA cis-element reporter, Attagene multiplex mRNA; actives raise or lower the signal
Summary of the method: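 Reporter transcripts from a GATA cis-regulated unit, among multiplexed reporters in transfected HepG2 cells, were measured by RT-PCR with capillary electrophoresis after 24 h dosing. Induction or loss scored relative to DMSO.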

[7] = ATG_GLI_CIS: Attagene CIS-FACTORIAL HepG2 Assay for human Zinc Finger Protein GLI1 (AID 2282945); details: HepG2, Attagene cis-factorial reporter mRNA, GLI element; actives raise or lower the signal
Summary of the method: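 Bidirectional curve fits relative to DMSO, using reporter mRNA levels from RT-PCR plus capillary electrophoresis. Cells were HepG2 transiently carrying cis-regulated reporter constructs, harvested 24 h after dosing.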

[8] = target: Bile acid receptor (Homo sapiens) (UniProt Q96RI1); assay: ATG_IR1_CIS: Attagene CIS-FACTORIAL HepG2 Assay for human Nuclear Receptor Subfamily 1 Group H Member 4 (NR1H4), IR1 submotif (AID 2282946); details: IR1 reporter transcription, actives raise or lower the signal
Summary of the method: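 Cells (human HepG2) carry transiently transfected cis-promoter reporter transcription units. Compounds are incubated 24 h, total RNA is reverse-transcribed and amplified, and labelled fragments are resolved by capillary electrophoresis. Curves use DMSO as baseline.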

[9] = ATG_ISRE_CIS: Attagene CIS-FACTORIAL HepG2 Assay for human Interferon Regulatory Factor 1 (IRF1) binding to an Interferon-Stimulated Response Element (ISRE) (AID 2282948); details: HepG2 ISRE cis-reporter (Attagene), mRNA transcription readout; actives raise or lower the signal
Summary of the method: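 Quantitation relies on labelled RT-PCR fragments separated by capillary electrophoresis. Human HepG2 cells bearing cis-promoter reporter constructs were treated 24 h; DMSO served as baseline for bidirectional fitting.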

[10] = ATG_M_32_CIS: Attagene CIS-FACTORIAL HepG2 Assay for M32 Transcription Factor (Internal Marker) (AID 2282949); details: HepG2 Attagene cis-factorial M32 reporter, mRNA; actives raise or lower the signal;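 further: background control marker of the multiplexed CIS panel rather than a real target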
Summary of the method: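 HepG2 cells transiently transfected with multiplexed cis-regulated reporter units, dosed 24 h. Reporter mRNA quantified by RT-PCR, 6-FAM labelling, HpaI digestion and capillary electrophoresis; bidirectional fit vs DMSO.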

[11] = ATG_M_06_CIS: Attagene CIS-FACTORIAL HepG2 Assay for M06 Transcription Factor (Internal Marker) (AID 2282950); details: HepG2 Attagene CIS-FACTORIAL M06 internal marker reporter; actives raise or lower the signal
Summary of the method: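 Serves as a background control readout. Transfected HepG2 exposed to compounds for 24 h, then reporter transcripts quantified by fluorescent RT-PCR and capillary electrophoresis. Both directions fitted against DMSO baseline.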

[12] = target: Hypoxia-inducible factor 1-alpha (Homo sapiens) (UniProt Q16665); assay: ATG_HIF1a_CIS: Attagene CIS-FACTORIAL HepG2 Assay for human Hypoxia Inducible Factor 1 (HIF1A) (AID 2282951); details: HepG2 Attagene cis-factorial HIF1a reporter transcription; actives raise or lower the signal
Summary of the method: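 Measures endogenous transcription-factor activity through cis-regulated reporter mRNA in HepG2. Cells dosed 24 h; transcripts quantified by RT-PCR with 6-FAM-labelled products separated by capillary electrophoresis; DMSO serves as negative control.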

[13] = target: Hepatocyte nuclear factor 6 (Homo sapiens) (UniProt Q9UBC0); assay: ATG_HNF6_CIS: Attagene CIS-FACTORIAL HepG2 Assay for human Hepatocyte Nuclear Factor 6 (HNF6) (AID 2282952); details: HepG2 Attagene cis-factorial HNF6 reporter transcription; actives raise or lower the signal
Summary of the method: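 HepG2, transient MRTU transfection (cis promoters); 24 h chemical exposure; total RNA → oligo(dT) RT → PCR → 6-FAM labelling → HpaI cut → CE; bidirectional fit vs DMSO.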

[14] = target: Heat shock factor protein 1 (Homo sapiens) (UniProt Q00613); assay: ATG_HSE_CIS: Attagene CIS-FACTORIAL HepG2 Assay for human Heat Shock Transcription Factor 1 (HSE) (AID 2282953); details: HepG2 HSE cis-reporter, Attagene RNA transcription; actives raise or lower the signal
Summary of the method: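 Endogenous transcription factor activity in transiently transfected HepG2, read as reporter mRNA by RT-PCR with fluorescent capillary electrophoresis after 24 h. Gain or loss of signal fitted versus DMSO baseline.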

[15] = ATG_MRE_CIS: Attagene CIS-FACTORIAL HepG2 Assay for human Metal Responsive Element (MRE) (AID 2282954); details: HepG2 MRE cis-reporter transcription, Attagene multiplex; actives raise or lower the signal
Summary of the method: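 Transient MRTU transfection of HepG2 (FuGene 6); 24 h dosing; total RNA → oligo(dT) RT, PCR, 6-FAM primer extension, HpaI cut, CE. Bidirectional fit vs DMSO.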

[16] = ATG_PBREM_CIS: Attagene CIS-FACTORIAL HepG2 Assay for human Phenobarbital-responsive Enhancer Module (PBREM) (AID 2282955); details: HepG2 PBREM cis-reporter, Attagene multiplexed transcription; actives raise or lower the signal
Summary of the method: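 Fluorescence of labelled reporter cDNA fragments, resolved by capillary electrophoresis, gives mRNA induction in transfected HepG2 cells treated for 24 h; DMSO serves as negative control and baseline.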

[17] = ATG_M_61_CIS: Attagene CIS-FACTORIAL HepG2 Assay for M61 Transcription Factor (Internal Marker) (AID 2282937); details: HepG2 Attagene CIS-FACTORIAL M61 internal marker reporter; actives raise or lower the signal
Summary of the method: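 Cells were transfected with reporter units under cis-regulatory promoters, treated with chemicals for 24 h, then lysed for RNA. Reporter transcripts were quantified by RT-PCR and capillary electrophoresis, and activity was fitted bidirectionally against DMSO.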

[18] = ATG_GRE_CIS: Attagene CIS-FACTORIAL HepG2 Assay for human Glucocorticoid Response Elements (GRE) (AID 2282947); details: HepG2 GRE cis-reporter, Attagene multiplex mRNA; actives raise or lower the signal
Summary of the method: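 Transient MRTU transfection of human HepG2 liver cells; cis-regulated reporters report endogenous factors. 24 h dosing → RNA isolation → RT-PCR → 6-FAM primer extension → HpaI cut → CE fragment analysis. Bidirectional fit, DMSO negative control.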

Hypoxia-inducible factor 1-alpha (Homo sapiens), sequence (Q16665 whole entry, looked up): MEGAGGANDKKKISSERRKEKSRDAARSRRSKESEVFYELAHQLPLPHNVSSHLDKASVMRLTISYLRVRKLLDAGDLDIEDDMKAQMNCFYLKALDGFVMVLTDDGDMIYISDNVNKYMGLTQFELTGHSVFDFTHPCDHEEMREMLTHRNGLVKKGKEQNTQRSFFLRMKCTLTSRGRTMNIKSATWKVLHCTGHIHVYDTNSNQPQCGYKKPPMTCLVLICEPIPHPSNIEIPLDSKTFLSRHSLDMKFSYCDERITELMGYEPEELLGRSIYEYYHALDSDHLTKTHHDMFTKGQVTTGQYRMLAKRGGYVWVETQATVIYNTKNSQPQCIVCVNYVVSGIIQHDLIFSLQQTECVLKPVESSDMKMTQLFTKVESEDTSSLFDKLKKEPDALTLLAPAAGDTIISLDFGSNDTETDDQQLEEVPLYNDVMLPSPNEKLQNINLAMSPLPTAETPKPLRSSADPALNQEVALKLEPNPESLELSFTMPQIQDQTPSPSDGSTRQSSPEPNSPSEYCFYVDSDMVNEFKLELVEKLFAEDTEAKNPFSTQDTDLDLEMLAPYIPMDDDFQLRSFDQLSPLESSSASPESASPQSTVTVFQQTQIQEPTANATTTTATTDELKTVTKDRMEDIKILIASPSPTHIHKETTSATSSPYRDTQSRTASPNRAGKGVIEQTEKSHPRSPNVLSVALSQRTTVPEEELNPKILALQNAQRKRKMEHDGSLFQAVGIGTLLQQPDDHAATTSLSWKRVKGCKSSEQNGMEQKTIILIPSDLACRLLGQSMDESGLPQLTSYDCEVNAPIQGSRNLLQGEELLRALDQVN
Hepatocyte nuclear factor 3-beta (Homo sapiens), sequence (Q9Y261 whole entry, looked up): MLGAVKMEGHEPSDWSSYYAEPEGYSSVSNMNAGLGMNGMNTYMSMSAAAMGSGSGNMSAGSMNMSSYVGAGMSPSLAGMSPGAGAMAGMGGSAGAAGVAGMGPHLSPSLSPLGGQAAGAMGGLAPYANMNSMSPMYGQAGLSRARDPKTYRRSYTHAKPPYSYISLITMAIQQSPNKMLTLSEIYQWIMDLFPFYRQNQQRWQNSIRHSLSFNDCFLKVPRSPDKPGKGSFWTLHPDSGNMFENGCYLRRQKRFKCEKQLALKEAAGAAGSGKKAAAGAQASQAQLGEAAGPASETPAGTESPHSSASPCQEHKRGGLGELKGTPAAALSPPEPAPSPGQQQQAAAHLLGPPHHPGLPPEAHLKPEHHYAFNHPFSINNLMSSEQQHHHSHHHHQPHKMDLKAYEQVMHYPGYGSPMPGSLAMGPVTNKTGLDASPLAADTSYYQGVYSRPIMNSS
Bile acid receptor (Homo sapiens), sequence (Q96RI1 whole entry, looked up, the tested form may be a part): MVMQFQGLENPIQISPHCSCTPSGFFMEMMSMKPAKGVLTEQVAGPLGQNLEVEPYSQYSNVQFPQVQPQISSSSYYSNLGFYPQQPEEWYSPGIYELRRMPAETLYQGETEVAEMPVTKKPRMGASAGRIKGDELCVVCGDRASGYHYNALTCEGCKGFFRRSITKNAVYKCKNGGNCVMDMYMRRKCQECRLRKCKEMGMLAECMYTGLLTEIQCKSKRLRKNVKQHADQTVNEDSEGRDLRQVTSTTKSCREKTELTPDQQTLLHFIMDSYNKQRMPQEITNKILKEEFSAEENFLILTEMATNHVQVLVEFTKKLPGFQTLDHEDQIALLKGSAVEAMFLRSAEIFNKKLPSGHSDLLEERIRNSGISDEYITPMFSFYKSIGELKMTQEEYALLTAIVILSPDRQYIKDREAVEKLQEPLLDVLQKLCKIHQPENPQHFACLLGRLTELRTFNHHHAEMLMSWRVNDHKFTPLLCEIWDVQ
Heat shock factor protein 1 (Homo sapiens), sequence (Q00613 whole entry, looked up): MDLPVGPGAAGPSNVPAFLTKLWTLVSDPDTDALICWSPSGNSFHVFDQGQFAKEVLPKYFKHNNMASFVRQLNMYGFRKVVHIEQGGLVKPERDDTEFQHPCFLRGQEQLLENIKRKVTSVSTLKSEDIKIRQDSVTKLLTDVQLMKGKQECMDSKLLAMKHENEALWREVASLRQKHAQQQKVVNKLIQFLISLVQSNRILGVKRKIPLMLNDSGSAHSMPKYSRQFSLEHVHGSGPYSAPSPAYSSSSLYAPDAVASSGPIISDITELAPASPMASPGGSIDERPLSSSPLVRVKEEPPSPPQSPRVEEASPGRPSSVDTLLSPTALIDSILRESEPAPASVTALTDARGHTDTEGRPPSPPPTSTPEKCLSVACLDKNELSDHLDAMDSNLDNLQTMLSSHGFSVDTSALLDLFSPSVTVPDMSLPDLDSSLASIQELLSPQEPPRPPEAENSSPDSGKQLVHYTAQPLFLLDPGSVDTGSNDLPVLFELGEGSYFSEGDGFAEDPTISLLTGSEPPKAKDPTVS
Hepatocyte nuclear factor 6 (Homo sapiens), sequence (Q9UBC0 whole entry, looked up): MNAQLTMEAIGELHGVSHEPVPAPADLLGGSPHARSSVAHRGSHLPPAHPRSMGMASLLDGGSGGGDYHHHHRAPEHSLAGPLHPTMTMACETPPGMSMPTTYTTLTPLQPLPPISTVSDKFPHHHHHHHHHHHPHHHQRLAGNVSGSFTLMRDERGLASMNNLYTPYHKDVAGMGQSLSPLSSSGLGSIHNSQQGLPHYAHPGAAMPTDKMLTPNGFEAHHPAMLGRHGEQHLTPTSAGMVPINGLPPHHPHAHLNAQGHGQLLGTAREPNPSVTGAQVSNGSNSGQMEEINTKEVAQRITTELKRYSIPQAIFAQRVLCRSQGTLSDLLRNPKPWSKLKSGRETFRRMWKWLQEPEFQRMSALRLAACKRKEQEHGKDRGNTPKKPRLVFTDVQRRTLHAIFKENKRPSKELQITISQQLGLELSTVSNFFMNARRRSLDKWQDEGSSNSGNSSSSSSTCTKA

O=C1OC(=O)c2c(Cl)c(Cl)c(Cl)c(Cl)c21
outcome [1]: inactive | outcome [2]: inactive | outcome [3]: inactive | AC50 [4]: 33.2 µM (active) | outcome [5]: inactive | outcome [6]: inactive | outcome [7]: inactive | outcome [8]: inactive | outcome [9]: inactive | outcome [10]: inactive | outcome [11]: inactive | outcome [12]: inactive | outcome [13]: inactive | outcome [14]: inactive | outcome [15]: inactive | outcome [16]: inactive

COC(=O)c1ccc(OC)cc1
outcome [17]: inactive | outcome [1]: inactive | outcome [2]: inactive | outcome [3]: inactive | outcome [4]: inactive | outcome [5]: inactive | outcome [6]: inactive | outcome [7]: inactive | outcome [8]: inactive | outcome [18]: inactive | outcome [9]: inactive | outcome [10]: inactive | outcome [11]: inactive | outcome [12]: inactive | outcome [13]: inactive | outcome [14]: inactive | outcome [15]: inactive | outcome [16]: inactive

CCc1ccc(O)cc1
outcome [17]: inactive | outcome [1]: inactive | outcome [2]: inactive | outcome [3]: inactive | outcome [4]: inactive | outcome [5]: inactive | outcome [6]: inactive | outcome [7]: inactive | outcome [18]: inactive | outcome [9]: inactive | outcome [11]: inactive | outcome [12]: inactive | outcome [13]: inactive | outcome [14]: inactive | outcome [15]: inactive | outcome [16]: inactive

CC(=O)NCCO
outcome [1]: inactive | outcome [2]: inactive | outcome [3]: inactive | outcome [4]: inactive | outcome [6]: inactive | outcome [7]: inactive | outcome [18]: inactive | outcome [9]: inactive | outcome [10]: inactive | outcome [11]: inactive | outcome [12]: inactive | outcome [13]: inactive | outcome [14]: inactive | outcome [15]: inactive | outcome [16]: inactive

CC(C)(C)c1ccc(C(=O)O)cc1
outcome [17]: inactive | outcome [1]: inactive | outcome [2]: inactive | outcome [3]: inactive | outcome [4]: inactive | outcome [5]: inactive | outcome [6]: inactive | outcome [7]: inactive | outcome [8]: inactive | outcome [18]: inactive | outcome [9]: inactive | outcome [11]: inactive | outcome [12]: inactive | outcome [13]: inactive | outcome [14]: inactive | outcome [15]: inactive

CN(C)CCOc1ccc(/C(=C(/CCCl)c2ccccc2)c2ccccc2)cc1
outcome [17]: inactive | outcome [1]: inactive | outcome [2]: inactive | outcome [3]: inactive | outcome [4]: inactive | outcome [5]: inactive | outcome [6]: inactive | outcome [7]: inactive | outcome [8]: inactive | outcome [9]: inactive | outcome [10]: inactive | outcome [11]: inactive | outcome [12]: inactive | outcome [13]: inactive | outcome [14]: inactive | outcome [15]: inactive

C=C(CC(=O)O)C(=O)O
outcome [17]: inactive | outcome [1]: inactive | outcome [2]: inactive | outcome [3]: inactive | outcome [4]: inactive | outcome [5]: inactive | outcome [6]: inactive | outcome [7]: inactive | outcome [8]: inactive | outcome [18]: inactive | outcome [9]: inactive | outcome [10]: inactive | outcome [11]: inactive | outcome [13]: inactive | outcome [14]: inactive | outcome [15]: inactive

CC(C)CC(C)CC(O)CC(C)C (stereo not drawn)
outcome [1]: inactive | outcome [2]: inactive | outcome [3]: inactive | outcome [4]: inactive | outcome [5]: inactive | outcome [6]: inactive | outcome [7]: inactive | outcome [8]: inactive | outcome [9]: inactive | outcome [11]: inactive | outcome [12]: inactive | outcome [13]: inactive | outcome [14]: inactive | outcome [15]: inactive | outcome [16]: inactive
